Results on seven molecules are retold here after PubChem BioAssay (EPA / NIEHS).

Results filed as inconclusive are left out. Active and inactive are the calls of the source. How the source made its calls, unless noted: active means hit-call score of the fitted dose curve at least 0.9, where 1 is the maximum; inactive means score below 0.9.

For assay [1], the target named is Retinoic acid receptor RXR-alpha (Homo sapiens) (UniProt P19793). Put plainly: ATG_RXRa_TRANS: Attagene TRANS-FACTORIAL HepG2 Assay for human Retinoid X Receptor alpha (RXRa) (AID 2283012; active means hit-call score of the fitted dose curve at least 0.9, where 1 is the maximum). An outline of the steps: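 Read-out: fluorescent reporter-transcript fragments quantified by capillary electrophoresis after RT-PCR. Transiently transfected HepG2 cells carrying GAL4-UAS reporters and NR-GAL4 chimeras were exposed to chemical for 24 h; activity scored as increase over DMSO.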

In assay [2] the target is human Retinoid X Receptor beta (RXRb), RXRB (gene 6257) (UniProt P28702). Put plainly: ATG_RXRb_TRANS: Attagene TRANS-FACTORIAL HepG2 Assay for human Retinoid X Receptor beta (RXRb) (AID 2283013; active means hit-call score of the fitted dose curve at least 0.9, where 1 is the maximum). An outline of the steps: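 Read-out: reporter mRNA induction via RT-PCR plus capillary electrophoresis fluorescence, analysed as signal increase relative to DMSO. Cells were human HepG2, transiently transfected with GAL4-UAS reporter constructs and chimeric receptor-Gal4 fusions, dosed for 24 h.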

In assay [3] the target is human Thyroid Receptor alpha (THRa1), THRA (gene 7067) (UniProt P10827). As to the kind of experiment: ATG_THRa1_TRANS: Attagene TRANS-FACTORIAL HepG2 Assay for human Thyroid Receptor alpha (THRa1) (AID 2283014; active means hit-call score of the fitted dose curve at least 0.9, where 1 is the maximum). In short, it runs like this: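 Reporter transcript induction, read by capillary electrophoresis of 6-FAM-labelled RT-PCR products, reflects activity of a transfected THRa1-Gal4 fusion in HepG2 liver cells. Cells were dosed for 24 h; activity was fitted in the positive direction against DMSO.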

Read-out in assay [4]: E-selectin (Homo sapiens) (UniProt P16581)
As to the kind of experiment: BSK_3C_Eselectin: BioMAP Diversity Plus: 3C Assay for Eselectin Biomarker Activity (AID 2283015).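 On outcome: cell surface E-selectin protein quantified by ELISA 24 h after dosing.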 The conditions noted are these: primary human endothelial cells (HUVEC); actives raise or lower the signal. In short, it runs like this:
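ELISA read-out of E-selectin on endothelial monolayers after 24 h chemical treatment. Human umbilical vein primary cells served as the system, with DMSO defining baseline activity for bidirectional fitting.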

Read-out in assay [5]: Interleukin-1 alpha (IL1a), IL1A (gene 3552)
Put plainly: BSK_BE3C_IL1a: BioMAP Diversity Plus: BE3C Assay for Interleukin-1 alpha (IL1a) Biomarker Activity (AID 2283016). The conditions noted are these: primary human bronchial epithelial cells; actives raise or lower the signal. In short, it runs like this:
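ELISA read-out of IL-1a from human lung bronchial epithelial primary cells, 24 h post-dose. Gain or loss of signal fitted relative to DMSO negative control.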

Read-out in assay [6]: Monocyte Chemoattractant Protein-1 (MCP1), CCL2 (gene 6347)
As to the kind of experiment: BSK_3C_MCP1: BioMAP Diversity Plus: 3C Assay for Monocyte Chemoattractant Protein-1 (MCP1) Biomarker Activity (AID 2283017). The following applies: primary human endothelial cells (HUVEC); actives raise or lower the signal. In short, it runs like this: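 ELISA read-out of MCP-1 from human umbilical vein endothelial cell cultures harvested 24 h post-dosing. Gain or loss of signal was fitted relative to DMSO.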

Read-out in assay [7]: Monocyte Chemoattractant Protein-1 (MCP1), CCL2 (gene 6347)
As to the kind of experiment: BSK_4H_MCP1: BioMAP Diversity Plus: 4H Assay for Monocyte Chemoattractant Protein-1 (MCP1) Biomarker Activity (AID 2283018). The conditions noted are these: primary human endothelial cells (HUVEC); actives raise or lower the signal. In short, it runs like this:
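HUVEC primary cells, 24 h post-dose, MCP-1 by ELISA. Gain or loss of signal fitted bidirectionally vs DMSO baseline. Cytotoxicity: SRB stain (0.1% after 10% TCA fixation), read 560 nm, parallel cultures.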

Read-out in assay [8]: Human Leukocyte Antigen - DR isotype (HLADR), HLA-DRA (gene 3122)
As to the kind of experiment: BSK_3C_HLADR: BioMAP Diversity Plus: 3C Assay for Human Leukocyte Antigen - DR isotype (HLADR) Biomarker Activity (AID 2283019). The conditions noted are these: primary human endothelial cells (HUVEC); actives raise or lower the signal. In short, it runs like this: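 ELISA readout of surface HLA-DR on human umbilical vein endothelium, taken 24 h after chemical treatment. Gain- and loss-of-signal were both fitted relative to DMSO.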

Read-out in assay [9]: Interleukin-8 (IL8), CXCL8 (gene 3576)
As to the kind of experiment: BSK_3C_IL8: BioMAP Diversity Plus: 3C Assay for Interleukin-8 (IL8) Biomarker Activity (AID 2283020). The following applies: primary human endothelial cells (HUVEC); actives raise or lower the signal. In short, it runs like this: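 HUVEC, 3C stimulation; 24 h compound exposure; IL-8 read by ELISA; gain or loss of signal fitted relative to DMSO control.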

Read-out in assay [10]: Monokine induced gamma interferon (MIG), CXCL9 (gene 4283)
As to the kind of experiment: BSK_3C_MIG: BioMAP Diversity Plus: 3C Assay for Monokine induced gamma interferon (MIG) Biomarker Activity (AID 2283021). The following applies: primary human endothelial cells (HUVEC); actives raise or lower the signal. In short, it runs like this:
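HUVEC, 3C system; 24 h chemical exposure; MIG by ELISA; bidirectional fit vs DMSO baseline.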

Assay [11] deals with human Vitamin D Receptor (VDR), VDR (gene 7421) (UniProt P11473). As to the kind of experiment: ATG_VDR_TRANS: Attagene TRANS-FACTORIAL HepG2 Assay for human Vitamin D Receptor (VDR) (AID 2283022; active means hit-call score of the fitted dose curve at least 0.9, where 1 is the maximum). An outline of the steps:
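Steps: transfect HepG2 with GAL4-UAS-driven reporter constructs; dose compounds 24 h; isolate RNA, reverse-transcribe, PCR-amplify with 6-FAM-labelled primer extension and HpaI digestion; quantify fragments by capillary electrophoresis relative to DMSO.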

The nature of assay [12]: BSK_3C_SRB: Viability Assessment in the BioMAP Diversity Plus: 3C Assay (AID 2283023).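 Further: fitted both ways against DMSO so a hit may be signal rise or drop.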 The following applies: primary human endothelial cells (HUVEC). An outline of the steps: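 Absorbance at 560 nm of sulforhodamine B-stained (0.1%) total protein served as a cytotoxicity readout in human umbilical vein endothelial cells, 24 h after chemical treatment. Signal was fitted bidirectionally relative to DMSO.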

Read-out in assay [13]: Matrix Metallopeptidase 1 (MMP1), MMP1 (gene 4312)
Put plainly: BSK_BE3C_MMP1: BioMAP Diversity Plus: BE3C Assay for Matrix Metallopeptidase 1 (MMP1) Biomarker Activity (AID 2283024). The conditions noted are these: primary human bronchial epithelial cells; actives raise or lower the signal. In short, it runs like this: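 ELISA read-out of MMP1 in human lung bronchial epithelial primary cultures, 24 h post-dose; bidirectional curve fit vs DMSO baseline, gain or loss of signal scored.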

Assay [14] is described as follows: BSK_3C_Vis: BioMAP Diversity Plus: 3C Assay for Morphology Visualization (AID 2283025).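 Further: fitted both ways so gain or loss versus DMSO counts.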 The conditions noted are these: primary human endothelial cells (HUVEC). In short, it runs like this: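 HUVEC, 3C system; light microscopy of morphology at 24 h post-dose. Bidirectional fit vs DMSO baseline. Secondary readout, background-control function.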
Assay [15] in a line: BSK_4H_SRB: Viability Assessment in the BioMAP Diversity Plus: 4H Assay (AID 2283027).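 Further: cells exposed to compound for 24 h before staining.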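 On AC50: curves fitted both ways versus DMSO so AC50 may be loss or gain.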 The conditions noted are these: primary human endothelial cells (HUVEC). In short, it runs like this: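 HUVEC, 24 h post-dose; 10% TCA fix, 0.1% SRB stain, A560 nm. Total protein = overt cytotoxicity, parallel to biomarker read. Bidirectional fit vs DMSO baseline.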
Assay [16] in a line: BSK_BE3C_SRB: Viability Assessment in the BioMAP Diversity Plus: BE3C Assay (AID 2283028). The following applies: primary human bronchial epithelial cells. In short, it runs like this:
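Cells (human bronchial epithelial, primary) are treated with chemicals, and after 24 h the parallel cultures are fixed in 10% TCA. These are then stained with 0.1% SRB and read at 560 nm. Gain or loss of signal is fitted relative to DMSO.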

Read-out in assay [17]: Thrombomodulin, THBD (gene 7056)
As to the kind of experiment: BSK_3C_Thrombomodulin: BioMAP Diversity Plus: 3C Assay for Thrombomodulin Biomarker Activity (AID 2283029). The following applies: primary human endothelial cells (HUVEC); actives raise or lower the signal. An outline of the steps:
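HUVEC, 3C conditions; compound 24 h; thrombomodulin by ELISA; bidirectional curve fit vs DMSO baseline; parallel SRB total-protein staining for cytotoxicity.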

Read-out in assay [18]: Urokinase-type plasminogen activator receptor (uPAR), PLAUR (gene 5329)
As to the kind of experiment: BSK_4H_uPAR: BioMAP Diversity Plus: 4H Assay for Urokinase-type plasminogen activator receptor (uPAR) Biomarker Activity (AID 2283030). The following applies: primary human endothelial cells (HUVEC); actives raise or lower the signal. An outline of the steps: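 Cell-surface uPAR ELISA signal, measured 24 h after dosing human umbilical vein endothelial cells, was analyzed with bidirectional fitting relative to DMSO. Parallel SRB staining of total protein tracked overt cytotoxicity.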

Read-out in assay [19]: Vascular endothelial growth factor receptor 2 (Homo sapiens) (UniProt P35968)
As to the kind of experiment: BSK_4H_VEGFRII: BioMAP Diversity Plus: 4H Assay for Vascular endothelial growth factor receptor 2 (VEGFR2) Biomarker Activity (AID 2283031). The conditions noted are these: primary human endothelial cells (HUVEC); actives raise or lower the signal. In short, it runs like this:
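ELISA read-out of VEGFRII in primary human umbilical vein endothelium, taken 24 h after chemical treatment. Responses are expressed relative to DMSO, with bidirectional fitting.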

Read-out in assay [20]: Pselectin, SELP (gene 6403)
As to the kind of experiment: BSK_4H_Pselectin: BioMAP Diversity Plus: 4H Assay for Pselectin Biomarker Activity (AID 2283026). The conditions noted are these: primary human endothelial cells (HUVEC); actives raise or lower the signal. In short, it runs like this:
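HUVEC, 24 h chemical exposure; P-selectin read by ELISA. Bidirectional curve fit vs DMSO baseline; gain or loss of signal scored.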

Sequence of human Thyroid Receptor alpha (THRa1), THRA (gene 7067) (P10827 whole entry, looked up, the tested form may be a part): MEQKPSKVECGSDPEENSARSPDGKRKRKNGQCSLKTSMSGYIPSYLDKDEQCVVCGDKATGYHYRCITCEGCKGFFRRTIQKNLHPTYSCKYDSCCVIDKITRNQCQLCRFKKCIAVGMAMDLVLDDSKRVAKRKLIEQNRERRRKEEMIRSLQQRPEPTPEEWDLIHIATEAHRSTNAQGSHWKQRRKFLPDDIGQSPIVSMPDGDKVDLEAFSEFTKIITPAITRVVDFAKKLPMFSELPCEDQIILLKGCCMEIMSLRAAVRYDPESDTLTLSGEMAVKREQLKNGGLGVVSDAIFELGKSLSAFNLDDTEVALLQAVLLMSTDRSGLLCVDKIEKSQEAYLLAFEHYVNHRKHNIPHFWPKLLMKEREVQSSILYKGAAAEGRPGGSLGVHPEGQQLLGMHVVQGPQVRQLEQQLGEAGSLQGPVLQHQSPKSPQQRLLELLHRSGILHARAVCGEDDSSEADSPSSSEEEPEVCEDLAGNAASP
Sequence of human Retinoid X Receptor beta (RXRb), RXRB (gene 6257) (P28702 whole entry, looked up, the tested form may be a part): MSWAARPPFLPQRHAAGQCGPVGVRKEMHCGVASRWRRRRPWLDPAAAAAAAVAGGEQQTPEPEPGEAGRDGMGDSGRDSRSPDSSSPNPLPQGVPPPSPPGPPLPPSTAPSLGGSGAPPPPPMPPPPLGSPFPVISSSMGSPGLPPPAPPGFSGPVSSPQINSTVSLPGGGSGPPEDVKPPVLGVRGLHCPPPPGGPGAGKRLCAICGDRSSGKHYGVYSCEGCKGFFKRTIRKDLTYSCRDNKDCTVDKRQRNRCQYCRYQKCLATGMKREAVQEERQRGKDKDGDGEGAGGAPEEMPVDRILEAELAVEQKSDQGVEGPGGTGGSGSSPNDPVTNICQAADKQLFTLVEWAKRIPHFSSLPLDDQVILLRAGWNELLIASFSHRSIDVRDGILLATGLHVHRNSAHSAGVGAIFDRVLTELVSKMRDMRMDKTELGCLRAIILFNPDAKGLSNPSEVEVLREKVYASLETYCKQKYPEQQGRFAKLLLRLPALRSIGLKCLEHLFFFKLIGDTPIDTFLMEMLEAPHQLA
Sequence of Retinoic acid receptor RXR-alpha (Homo sapiens) (P19793 whole entry, looked up, the tested form may be a part): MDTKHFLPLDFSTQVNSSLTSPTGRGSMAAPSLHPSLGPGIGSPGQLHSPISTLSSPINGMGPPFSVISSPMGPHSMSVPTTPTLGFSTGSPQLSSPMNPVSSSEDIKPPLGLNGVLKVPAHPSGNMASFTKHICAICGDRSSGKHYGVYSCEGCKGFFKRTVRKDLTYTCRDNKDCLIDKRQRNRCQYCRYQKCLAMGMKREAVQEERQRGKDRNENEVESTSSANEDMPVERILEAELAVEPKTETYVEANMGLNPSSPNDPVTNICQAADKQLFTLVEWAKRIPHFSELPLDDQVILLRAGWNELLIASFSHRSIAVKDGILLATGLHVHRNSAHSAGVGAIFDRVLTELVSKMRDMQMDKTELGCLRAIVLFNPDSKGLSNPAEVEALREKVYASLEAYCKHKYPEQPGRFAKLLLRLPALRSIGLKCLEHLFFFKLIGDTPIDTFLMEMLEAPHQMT
Sequence of human Vitamin D Receptor (VDR), VDR (gene 7421) (P11473 whole entry, looked up, the tested form may be a part): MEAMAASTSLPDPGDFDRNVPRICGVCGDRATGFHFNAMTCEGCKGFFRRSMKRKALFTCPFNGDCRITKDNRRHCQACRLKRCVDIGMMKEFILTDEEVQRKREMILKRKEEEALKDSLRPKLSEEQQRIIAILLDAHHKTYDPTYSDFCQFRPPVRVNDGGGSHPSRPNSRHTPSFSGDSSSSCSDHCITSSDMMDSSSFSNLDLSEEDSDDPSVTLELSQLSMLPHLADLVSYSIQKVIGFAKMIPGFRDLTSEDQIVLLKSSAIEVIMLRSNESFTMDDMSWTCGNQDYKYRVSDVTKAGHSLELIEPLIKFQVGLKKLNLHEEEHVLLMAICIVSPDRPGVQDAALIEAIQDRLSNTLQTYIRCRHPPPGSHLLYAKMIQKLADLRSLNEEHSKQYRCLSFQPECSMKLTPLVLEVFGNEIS
Sequence of E-selectin (Homo sapiens) (P16581 whole entry, looked up): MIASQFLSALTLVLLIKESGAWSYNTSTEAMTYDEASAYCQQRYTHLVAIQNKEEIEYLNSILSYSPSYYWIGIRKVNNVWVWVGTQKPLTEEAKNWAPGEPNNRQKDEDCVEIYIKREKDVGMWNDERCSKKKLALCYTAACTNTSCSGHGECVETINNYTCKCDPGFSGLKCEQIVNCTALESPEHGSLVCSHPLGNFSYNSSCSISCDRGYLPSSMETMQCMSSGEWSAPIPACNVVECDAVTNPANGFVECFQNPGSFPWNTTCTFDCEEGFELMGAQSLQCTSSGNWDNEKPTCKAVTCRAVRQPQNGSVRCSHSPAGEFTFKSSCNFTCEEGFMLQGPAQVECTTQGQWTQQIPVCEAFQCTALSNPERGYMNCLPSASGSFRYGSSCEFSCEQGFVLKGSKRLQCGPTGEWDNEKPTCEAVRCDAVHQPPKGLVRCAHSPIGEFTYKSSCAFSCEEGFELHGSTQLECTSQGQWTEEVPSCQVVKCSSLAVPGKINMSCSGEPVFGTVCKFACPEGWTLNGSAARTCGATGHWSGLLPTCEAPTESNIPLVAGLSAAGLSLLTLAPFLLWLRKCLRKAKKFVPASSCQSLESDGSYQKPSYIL

As for `Cc1cc(N=Nc2ccccc2C)ccc1N`, the outcome in [1], in assay [2], in assay [3], in assay [4], in assay [5] and in assay [7] was inactive. Besides, the result in [10], in assay [11], in [13], in assay [16] and in assay [19] was inactive. Moreover, the AC50 was 10.8 µM (active) in [6]; 27.5 µM (active) in assay [8]; 20 µM (active) in assay [9]; 11.1 µM (active) in assay [12]; 39 µM (active) in assay [14]; 5.17 µM (active) in assay [15]. Besides, the values for the AC50 in assay [17] and in assay [18] were 3 µM (active) and 1.95 µM (active), respectively.
On to `CCCCCCCCOC(=O)c1ccc(C(=O)OCCCCCCCC)c(C(=O)OCCCCCCCC)c1`, for which the outcome in [1], in assay [4], in [5], in assay [6], in [7] and in [8] was inactive. In addition, the result in assay [9], in assay [10], in [12], in assay [13], in assay [14] and in [15] was inactive. Further, the outcome in [16], in [17], in assay [18] and in [19] was inactive. Further, the half-maximal activity concentration (AC50) in assay [2] is 65.4 µM (active).
Consider `CCC12COCN1COC2`, for which the molecule was called inactive in [1], in [4], in assay [5], in assay [6], in assay [7] and in assay [8]. For the same molecule, the result in assay [9], in [10], in assay [12], in assay [13], in assay [14] and in [15] was inactive. Also, the outcome in [16], in assay [17], in assay [18] and in assay [19] was inactive.
Consider `Nc1ccc(Oc2ccc(N)cc2)cc1`, for which the result in assay [1], in [4], in assay [5], in assay [6], in assay [7] and in [8] was inactive. For the same molecule, the result in assay [9], in assay [10], in [12], in [13], in assay [14] and in [15] was inactive. The result in [16], in [17], in assay [18] and in assay [19] was inactive.
Turning to `N#CC(Br)(Br)C(N)=O`, in [2], the AC50 was 10 µM (active). The result in assay [3], in [4], in assay [5], in assay [6], in assay [7] and in [8] was inactive. In addition, the result in [9], in assay [10], in [11], in assay [12], in assay [13] and in [14] was inactive. In addition, the outcome in [20], in [15], in assay [16], in assay [17], in [18] and in assay [19] was inactive.
For the molecule `Brc1ccc(Oc2ccccc2)cc1`, the molecule was classed as inactive in [1], in assay [5], in assay [6], in assay [7], in assay [8] and in assay [9]. In addition, the result in assay [10], in assay [11], in [13], in assay [14], in assay [20] and in assay [15] was inactive. The result in [16], in assay [17], in assay [18] and in [19] was inactive. The half-maximal activity concentration (AC50) is 69.7 µM (active) in [2], 30.9 µM (active) in [4] and 28.9 µM (active) in assay [12].
For `CN(C)C(=O)Nc1ccc(Cl)cc1`, the call in [1], in assay [3], in assay [4], in [5], in assay [6] and in assay [7] was inactive. The result in [8], in assay [9], in assay [10], in assay [12], in [13] and in assay [14] was inactive. The outcome in [15], in assay [16], in [17], in assay [18] and in assay [19] was inactive.
